Test [1] can be described thus: NCI Yeast Anticancer Drug Screen. Data for the rad50 strain (AID 155).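 Further: 0% = growth of vehicle-only cultures of the same strain.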 Conditions: S. cerevisiae rad50 strain growth inhibition; at 50.0 µM; active compounds read high. Put shortly: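 Compounds were tested on a yeast strain with an engineered DNA damage repair alteration; the reported value is growth inhibition normalised to vehicle treatment.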
Test [2] can be described thus: NCI Yeast Anticancer Drug Screen. Data for the mec2-1 strain (AID 157). Conditions: S. cerevisiae mec2-1 strain, at 50.0 µM, active compounds read high. The method, boiled down:
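mec2-1 yeast strain, carrying an alteration in DNA damage repair or cell cycle control, was exposed to compounds; growth inhibition was measured relative to vehicle-treated controls.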

Test [3] is described as follows: NCI Yeast Anticancer Drug Screen. Data for the sgs1 mgt1 strain (AID 161).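 Further: 0% = growth of cultures given vehicle only.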 Conditions: S. cerevisiae sgs1 mgt1 strain, at 50.0 µM, active compounds read high. The method, boiled down:
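Compounds are added to genetically altered yeast, and growth is compared with cultures given vehicle alone to give percent inhibition.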

The nature of test [4]: NCI Yeast Anticancer Drug Screen. Data for the cln2 rad14 strain (AID 165).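 Further: 0% = growth equal to vehicle treated cultures.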 Conditions: S. cerevisiae cln2 rad14 strain, at 50.0 µM, active compounds read high. Put shortly: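 Yeast carrying cln2 and rad14 alterations (cell cycle control and DNA damage repair) were exposed to compounds. Growth inhibition was measured against vehicle-treated controls.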
The nature of test [5]: NCI Yeast Anticancer Drug Screen. Data for the bub3 strain (AID 167). Conditions: S. cerevisiae bub3 mutant strain, at 50.0 µM, active compounds read high. The method, boiled down: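 Growth of a checkpoint-deficient yeast mutant is measured after compound exposure. Values represent inhibition relative to vehicle.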
Test [6] is described as follows: NCI Yeast Anticancer Drug Screen. Data for the mlh1 rad18 strain (AID 175). Particulars: S. cerevisiae mlh1 rad18 strain growth inhibition; at 50.0 µM; active compounds read high. Put shortly: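 Growth inhibition of the yeast strain was measured after compound exposure and expressed relative to vehicle-treated controls. The strain carries defined defects in DNA damage repair.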

This is part of a sample that, as a whole, favours compounds with a hit. Of some 79,000 tested, about 15% had one in any assay. Values without a mark were called inactive. Active and inactive are the calls of the source. No stated cut-off is given here; in the data, active means growth inhibition above about 70%; inactive means the rest.

Consider `CCN(CC)c1ccc2c(C)cc(=O)oc2c1`, for which the growth inhibition was 6.35% in test [1]; -10.6% in test [2]; 6.35% in test [3]; 3.8% in test [4]; 12.9% in test [5]; 0.9% in test [6].

As to `C=C1C(c2ccccc2)C(c2ccccc2)=C(C)C(c2ccccc2)=CN1C(=O)c1ccccc1` (stereo not given), the growth inhibition in test [1] is -3.05%; in test [2], 8.7%; in test [3] it was -9.2%; in test [4], 23.2%; in test [5], -4.7%; in test [6] it was 15.2%.

For `CN(C)Cc1ccccc1C(=C(c1ccccc1)c1ccccc1)c1ccccc1`, the growth inhibition in test [1] was -15.1%; in test [2], -4.65%; in test [3] it was -8%; in test [4], -23.6%; in test [5], -0.8%; in test [6], -10.9%.

`CC(C)OC(=O)N[C@@H]1c2ccccc2CC[C@H]1I`: the growth inhibition is 24.5% in test [1]; 5.8% in test [2]; 19.3% in test [3]; -36.5% in test [4]; 24.7% in test [5]; 3.55% in test [6].

With `CC(C)C1OC2(CCCC2)OCC1(C)C` (stereo not given), the growth inhibition in test [1] was -10.2%; in test [2], -19.4%; in test [3], -10.4%; in test [4], -21.8%; in test [5] it was -4.7%; in test [6] it was -1.1%.

For the compound `CCC1(C)OCC(C)(C)C(C(C)C)O1` (stereo not given), the growth inhibition was -13.7% in test [1]; 3% in test [2]; -17.4% in test [3]; -62.5% in test [4]; -39.6% in test [5]; -14.6% in test [6].

Turning to `CCOc1ccc(/C=C2/C(=O)N(/C=C3/C(=O)Oc4ccccc4C3=O)C(=NC(C)=O)N2C)cc1`, the growth inhibition in test [1] is 8.75%; in test [2], -13%; in test [3], -10.8%; in test [4] it was 12.7%; in test [5], -1.85%; in test [6], 2.35%.

With `Cc1ccc2nc(NS(=O)(=O)c3cc(C)c(Cl)cc3S)[nH]c2c1`, the growth inhibition was 9.35% in test [1]; 4.35% in test [2]; 9.1% in test [3]; 8.25% in test [4]; 16.4% in test [5]; 39.9% in test [6].

As for `O=C(O)Cc1cc(Cl)ccc1Cl`, the growth inhibition in test [1] was -4%; in test [2], 8.85%; in test [3], 8.7%; in test [4], -2.55%; in test [5], -1.2%; in test [6], -9.05%.

With `CC(C)(C)N=Cc1ccccc1[O-].CC(C)(C)N=Cc1ccccc1[O-].[Co+2]`, the growth inhibition was 4% in test [1]; 7.9% in test [2]; -14.5% in test [3]; 0.25% in test [4]; 3.6% in test [5]; -5.85% in test [6].

In the case of `CC(C)(C)/C=N/Nc1ccc([N+](=O)[O-])cc1[N+](=O)[O-]`, the growth inhibition is 26.4% in test [1]; 15.1% in test [2]; -0.05% in test [3]; -40.2% in test [4]; 11.7% in test [5]; -13.3% in test [6].

With `N/N=C1\CCCc2c1no[n+]2[O-]`, the growth inhibition in test [1] was 6.05%; in test [2] it was -4.05%; in test [3], -0.5%; in test [4], 4%; in test [5], -9.9%; in test [6], 3.2%.

For the compound `CC(=O)NC1CC(C)(C)NC(C)(C)C1`, the growth inhibition in test [1] was -18.6%; in test [2], -30.2%; in test [3], 3.45%; in test [4] it was 10.5%; in test [5], 0.5%; in test [6], -9.25%.

Take `O=C(NNC(=S)Nc1ccccc1)c1nsc2ccccc12`: the growth inhibition in test [1] was 43.5%; in test [2], 12.2%; in test [3] it was 35%; in test [4] it was 29.4%; in test [5], 28%; in test [6], 23.4%.

Regarding `CC(=O)CC(=NCC(O)CN=C(CC(C)=O)c1ccccc1)c1ccccc1.[Cu]` (stereo not given), the growth inhibition was 10.4% in test [1]; 8.55% in test [2]; 5.9% in test [3]; -18.7% in test [4]; -11.3% in test [5]; 25.4% in test [6].

`C1=COC(C2NCCCN2)CC1` (stereo not given): the growth inhibition in test [1] is -5.9%; in test [2] it was 8.25%; in test [3] it was -2.6%; in test [4], -68.8%; in test [5], -26.5%; in test [6], -3.7%.

With `COc1ccc(C(O)(CCN2CCOCC2)c2ccc3c(c2)OCO3)cc1` (stereo not given), the growth inhibition in test [1] is -8.4%; in test [2], 9.2%; in test [3], -7.7%; in test [4], -47.4%; in test [5], 8.6%; in test [6], -0.3%.

As to `CC(I)CNc1ccc(C(=O)O)c(O)c1` (stereo not given), the growth inhibition was 3.7% in test [1]; -4.9% in test [2]; 6.15% in test [3]; 1% in test [4]; 11.6% in test [5]; -11.9% in test [6].

`NNC(=O)C(=O)N/N=C1\CCCC1C(=O)CCC(=O)Nc1cccc(Cl)c1` (stereo not given): the growth inhibition in test [1] was -35.5%; in test [2], -33.4%; in test [3], -32.3%; in test [4], -1.65%; in test [5] it was -24.1%; in test [6], -30.9%.

As to `CN(C)C(=S)S(=O)(=O)c1ccc([N+](=O)[O-])cc1`, the growth inhibition was 26.8% in test [1]; 14.7% in test [2]; 23.6% in test [3]; -7.4% in test [4]; 31.6% in test [5]; 92.3% (active) in test [6].

These data come from PubChem BioAssay (NCI).
